# The list is not random: actives were taken first. Their share in the collection is about 3.3%.
# TbPYK inhibitor: blocks Trypanosoma brucei pyruvate kinase | AID 624173 | TbPYK enzyme, Kinase-Glo Plus ATP luminescence, 45 min | 0.12% of 410,000 active | Potency, µM (top dose mostly 76.8 µM), for the others: at the top dose activity, negative = inhibition, usual class: inhibitors | Q57TT1; note: % is set by controls: 0 for no effect and ±100 for the full control effect; nearly all actives have a fitted effect of over 50% in size
#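 Readout: single end-point luminescence (Kinase-Glo Plus, 10 min). Reaction conditions were TbPYK/substrate plus 130 uM ADP, 45 min at RT, pH 7.2 TEA buffer. No-enzyme wells served as controls, and data were normalized before concentration-response fitting.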
# RE007 growth inh: less growth of the S. pombe RE007 Vpr strain; S. pombe RE007 Vpr strain, BacTiter-Glo ATP luminescence, 24 h; Potency, µM (highest dose often 92.2 µM), inactives show at the highest dose activity change, negative = less growth, usual class: inhibitors; 0.21% of 360,000 active; active = well fitted falling curve with a large enough effect; inconclusive = small, poorly fitted or top-dose-only effect; inactive = no such curve, though single readings can be large or run the other way; note: % is set by controls: 0 for no effect and ±100 for the full control effect; nearly all actives have a fitted effect of over 50% in size
#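 Fission yeast strain RE007, carrying one chromosomally integrated HIV-1 vpr copy, was seeded at OD 0.01 in PMG+AL medium with 23 nL pinned compound. After 24 h at 30 °C and 99% humidity, viability was read by BacTiter-Glo luminescence.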
# NS1 inh: blocks influenza NS1 protein function; Potency, µM (doses to about 46.1 µM), for inactives: at the top dose activity, positive = more growth; 0.4% of 270,000 active; AID 2326; calls by dose curve; note: actives are rising curves; nearly all actives have a fitted effect of over 50% in size
#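 Recovery from NS1-induced slow growth read by OD600 in budding yeast switched to galactose assay medium (pH 6.0, -URA) at 1:100 dilution. Compound 23 nl per well; the matching strain lacking NS1 serves as control.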
# LmPK inhibitor: blocks Leishmania mexicana pyruvate kinase activity. Potency, µM (highest dose often 57.5 µM), for inactives: top-dose activity change, negative = inhibition, actives largely listed as inhibitors. AID 1721. purified LmPK, Kinase-Glo ATP luminescence, 1 h. 0.37% of 290,000 active; note: % is set by controls: 0 for no effect and ±100 for the full control effect
# Target sequence (Q27686 whole entry, looked up): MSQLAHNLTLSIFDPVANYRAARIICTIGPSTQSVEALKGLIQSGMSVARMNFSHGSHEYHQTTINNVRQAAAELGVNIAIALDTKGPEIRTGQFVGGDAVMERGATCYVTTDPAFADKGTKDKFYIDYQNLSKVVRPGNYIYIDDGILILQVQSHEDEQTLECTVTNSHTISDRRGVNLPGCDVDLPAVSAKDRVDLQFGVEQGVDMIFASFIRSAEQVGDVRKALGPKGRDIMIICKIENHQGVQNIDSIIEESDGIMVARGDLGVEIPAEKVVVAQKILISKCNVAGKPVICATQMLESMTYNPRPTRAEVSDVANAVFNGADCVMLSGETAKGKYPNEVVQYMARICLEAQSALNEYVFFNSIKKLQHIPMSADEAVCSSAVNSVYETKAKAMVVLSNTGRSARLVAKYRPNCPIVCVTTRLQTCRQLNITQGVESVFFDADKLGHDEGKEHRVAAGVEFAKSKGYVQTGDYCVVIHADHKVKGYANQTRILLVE
#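 ATP generated from ADP (0.1 mM) and PEP (0.5 mM) by 0.1 nM LmPK over 1 h at room temperature (pH 7.2 imidazole buffer) was detected by coupled luciferase luminescence. Values were normalized to uninhibited and no-enzyme wells.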
# Sm TGR inh: S. mansoni TGR enzyme inhibition | Q962Y6 | purified TGR, DTNB reduction, TNB absorbance 405 nm | Potency, µM (titrated, usually from 114 µM), inactives show at the top dose activity change, negative = inhibition, hits mostly inhibitors | 3% of 360,000 active; note: % is set by controls: 0 for no effect and ±100 for the full control effect; nearly all actives have a fitted effect of over 60% in size
#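 TGR 20 nM + NADPH 100 uM (dispensed conc.), cpd preinc 15 min RT; start with NADPH (500 uM addition) then DTNB (15 mM addition). Kinetic TNB absorbance, 405 nm filter. Four-parameter Hill fit across titration.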
# SARS PLP yeast: SARS-CoV PLP inhibition in yeast; AID 485353; 0.19% of 330,000 active; Potency, µM (series often up to 32.9 µM), for inactives: at the top dose activity, positive = growth rescue, hits mostly activators; S. cerevisiae expressing SARS-CoV PLpro, growth rescue; calls by dose curve; note: 0% is about no effect; nearly all actives have a fitted effect of over 55% in size
# * = called active by the depositor; ? = inconclusive; . = no result given; [ ] = another dose, or the depositor's remark. Unless noted, calls come from the whole dose curve; as a rule, active = well fitted curve in the direction sought with a large enough effect; inconclusive = small, poorly fitted or top-dose-only effect, or another doubt; inactive = no such curve, though single readings can be large; an effect the other way counts as inactive or inconclusive. Potency is the fitted concentration of half-maximal effect.
SMILES,TbPYK inhibitor,RE007 growth inh,NS1 inh,LmPK inhibitor,Sm TGR inh,SARS PLP yeast
Cc1c(Cl)cnc(NC(=O)COC(=O)c2cccc(S(=O)(=O)N3CCc4ccccc4C3)c2)c1Cl,5%,-9%,10%,-1%,1%,16%
COc1cccc(C2=NO[C@@H]3C(=O)N(Cc4ccccc4)C(=O)[C@H]23)c1OC,2%,-9%,-59%,8%,50µM*,5%
CCOC(=O)COc1ccc(C)cc1C(=O)c1ccn2nc(-c3ccc(Cl)cc3)cc2n1,-12%,.,.,.,-8%,.
Cc1ccc(C(=O)Nc2ccc3c(c2)CCC3)o1,-13%,?,-11%,?,0%,-7%
S=C(NCc1cccs1)Nc1cccc(Cl)c1Cl,-2%,20%,5%,4%,?,?
Cc1ccc(C(Nc2ccccn2)c2ccc3cccnc3c2O)cc1 (stereo not drawn),35%,.,.,.,1µM*,.
COc1cc(NC(=O)C2Cc3ccccc3N2C(=O)c2ccccc2)cc(OC)c1 (stereo not drawn),1%,.,.,.,6%,.
C=CCn1c(O)c(N=Nc2ccccc2C)c2ccccc21,-20%,6%,-1%,8%,18µM*,-2%
COc1ccc(-c2noc(-c3ccc(N4CCN(c5ccccc5OC)CC4)c([N+](=O)[O-])c3)n2)cc1,-1%,.,.,.,0%,.
O=C(CC1C(=O)NCCN1Cc1ccccc1C(F)(F)F)NC1CCCC1 (stereo not drawn),-6%,-12%,18%,-4%,40µM*,1%
CS(=O)(=O)N(CC(=O)NCc1ccco1)c1ccccc1Cl,0%,0%,1%,-8%,40µM*,4%
Cc1ccnc(NC(c2cccc(O)c2)c2ccc3ccc(C)nc3c2O)c1 (stereo not drawn),14%,.,.,.,1.6µM*,.
COc1ccc(C(=O)NC(=S)Nc2ccc([N+](=O)[O-])cc2C)cc1OC,-3%,8%,6%,1%,3%,2%
CN(c1ccccc1)S(=O)(=O)c1ccc(C(=O)OCC(=O)NCc2ccco2)cc1,-6%,-11%,-6%,-11%,25µM*,3%
O=C(NC(=S)Nc1ccccc1Cl)c1csnn1,4%,-9%,10%,0%,22µM*,-9%
NC(=S)NNc1ccc(Cl)c(Cl)c1,-13%,11µM*,-63%,0%,2µM*,-22%
CC(CNC(=O)c1ccc2nc(Cc3ccccc3)oc2c1)c1ccccc1 (stereo not drawn),1%,.,.,.,3%,.
O=C(CNc1ccc(Br)cc1)c1ccc(O)cc1,3%,-25%,.,-2%,-8%,-22%
CCOC(=O)c1cccc(NC(=O)CN2C(=O)CC(C)(C)Sc3ccccc32)c1,0%,.,.,.,-4%,.
COc1cc(C2Nc3cccc4cccc(c34)N2)ccc1O,-4%,4%,23%,-22%,4µM*,?
COc1ccccc1/C=C/c1nc(S(=O)(=O)c2ccccc2)c(N(C)C)o1,70%,-1%,-7%,6%,10µM*,1%
CC(=O)Oc1ccc(N2C(=O)C3C(C2=O)C2C=CC3C23CC3)cc1[N+](=O)[O-] (stereo not drawn),-5%,12%,-8%,-1%,18µM*,2%
CCN(CC)c1ccc(-c2nc(-c3ccco3)no2)cc1[N+](=O)[O-],0%,.,.,.,-9%,.
COc1ccc(NC(=O)CS(=O)(=O)c2ccc(C)cc2)c(OC)c1,-3%,25%,-1%,-3%,-18%,21%
C=CCN(Cc1cn(C)nc1-c1cccc(Cl)c1)C1CCS(=O)(=O)C1 (stereo not drawn),-5%,2%,0%,2%,28µM*,1%
SMILES,TbPYK inhibitor,RE007 growth inh,NS1 inh,LmPK inhibitor,Sm TGR inh,SARS PLP yeast
CCOc1ccc(N2C(=O)CC(N)C2=O)cc1 (stereo not drawn),-5%,7.1µM*,-51%,-2%,3.5µM*,-119%
C=CCNC(=S)NNC(=O)c1cccn(Cc2ccc(Cl)cc2Cl)c1=O,11µM*,-4%,3%,3%,6%,0%
Oc1ccc2ccccc2c1/C=N/Nc1ccccc1,2%,89%,-4%,1%,50µM*,-12%
Cc1ccccc1OCc1nc2ccccc2c(=O)n1/N=C/c1c[nH]c2ccccc12,14%,-2%,6%,1%,6%,10%
Cc1cccc(C(=O)NC2CCN(C(=O)NCc3ccccc3)CC2)c1,-18%,-2%,7%,-4%,11µM*,1%
Cc1ccc(-c2nc(CS(=O)CC(=O)NCc3ccccn3)c(C)o2)cc1 (stereo not drawn),1%,-11%,?,7%,56µM*,11%
COc1cc(-c2noc(C)c2C#Cc2ccccn2)cc(OC)c1OC,-4%,-13%,-11%,7%,35µM*,-3%
O=C(O)[C@@H](O)[C@@H](O)C1[O][Sb][O][C@@H]1CO (stereo partly drawn),.,.,0%,.,.,.
Cc1nc(CC(=O)Nc2ccc(C(N)=O)cc2)cs1,-1%,.,.,.,0%,.
O=C(NCCc1csc(-c2ccc(C(F)(F)F)cc2)n1)c1ccc(F)c(F)c1,7%,.,.,.,6%,.
CSCCC(=O)N(C)CC1CCN(CCc2cccc(C(F)(F)F)c2)CC1,0%,-10%,7%,3%,-20%,0%
OCCC1CN(C/C=C/c2ccco2)CCN1Cc1ccccc1 (stereo not drawn),-8%,-3%,0%,-1%,20µM*,-2%
CCN1/C(=C2\C(=O)N(C)C(=S)N2c2ccccc2)C=Cc2ccccc21,?,-28%,-13%,18µM*,-15%,-1%
O=C(C1CCC1)N1CCc2cc(S(=O)(=O)NCCc3ccccc3)ccc21,2%,.,.,.,-7%,.
Cc1ccc(N2C(=O)C3ON(c4ccccc4)C(c4ccncc4)C3C2=O)cc1 (stereo not drawn),-8%,0%,-7%,0%,16µM*,-11%
CC1CCN(C(=O)c2[nH]cnc2C(=O)Nc2ccon2)CC1,-2%,2%,.,.,40µM*,2%
Nc1sc2c(c1C(=O)NCCc1ccccc1)CCCC2,.,-13%,.,.,.,.
CN(Cc1ccccc1)S(=O)(=O)c1ccc(-c2cnc(C3CC3)o2)cc1,-7%,.,.,.,7%,.
Cc1onc(-c2ccccc2)c1-c1n[nH]c(=S)n1-c1ccc(C(=O)O)cc1,?,-23%,11%,?,23%,10%
O=C(CCCSc1nc(-c2ccco2)cc(C(F)(F)F)n1)NCC1CCCO1 (stereo not drawn),-3%,-12%,-2%,2%,50µM*,0%
COc1ccc(-c2nc(CS(=O)CC(=O)NC3CCCC3)c(C)o2)cc1 (stereo not drawn),-9%,1%,13%,-5%,?,-5%
Cc1ccccc1Cc1c(C)nc2nc(SCC(=O)NCc3ccco3)nn2c1C,-2%,6%,-5%,2%,25µM*,0%
Cc1ccc(C(=N)c2ccccc2Cc2cccc3ccccc23)c2ccccc12,.,.,-10%,.,.,.

# Bioassay records (PubChem BioAssay)
